Measured values reported in PubChem BioAssay (NCATS).
Inconclusive results are not listed. Unless noted, calls follow the shape of the dose curve; as a rule, active = well fitted curve in either direction with a large enough effect (not every such curve was filed as active); inconclusive = small, poorly fitted or top-dose-only effect, or another doubt; inactive = flat fitted curve, though single readings scatter.

Columns and labels:
[1] = AP1 Signaling Pathway (AID 357); conditions: ME-180 AP-1-bla reporter, EGF-induced, beta-lactamase ratio, 5 h; at 17.2 µM (top of the series) unless noted;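 also: ME-180 reporter cells stimulated with EGF at its EC50 level; % is scaled to controls: 0 for no effect and ±100 for the full control effect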
Method in brief: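 Cells are seeded overnight, exposed to compound titrations and an EC50 level of EGF for 5 hours at 37 °C, then loaded with CCF4 dye for 2.5 hours. Beta-lactamase activity under the AP-1 element is read as a blue/green ratio.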

[2] = Stat Signaling Pathway (AID 446); conditions: ME-180 (cervical carcinoma) SIE beta-lactamase reporter, IL-6 stimulated, 5 h; at 17.2 µM (top of the series) unless noted;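 also: ME-180 cervical cancer cells given 40 pM IL-6 alongside compound; SIE-controlled beta-lactamase reporter measured as 460/530 nm FRET emission ratio; % is scaled to controls: 0 for no effect and ±100 for the full control effect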
Method in brief: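 FRET read-out (405 nm excitation, 460/530 nm emission) of a beta-lactamase reporter under a STAT-inducible element in ME-180 cervical carcinoma cells. Cells with compound receive 40 pM IL-6 for 5 h. Values are normalised to AC90 stimulation and AC90 JAK-inhibitor controls.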

[3] = target: Glucocorticoid receptor (Homo sapiens) (UniProt P04150); test: GR-GFP Redistribution (AID 450;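 active = compounds whose dose series gives a full or clear partial fitted curve of increased nuclear translocation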; also: potency is read from the fitted curve at half-maximal effect)
Chain of Glucocorticoid receptor (Homo sapiens) (P04150 whole entry, looked up): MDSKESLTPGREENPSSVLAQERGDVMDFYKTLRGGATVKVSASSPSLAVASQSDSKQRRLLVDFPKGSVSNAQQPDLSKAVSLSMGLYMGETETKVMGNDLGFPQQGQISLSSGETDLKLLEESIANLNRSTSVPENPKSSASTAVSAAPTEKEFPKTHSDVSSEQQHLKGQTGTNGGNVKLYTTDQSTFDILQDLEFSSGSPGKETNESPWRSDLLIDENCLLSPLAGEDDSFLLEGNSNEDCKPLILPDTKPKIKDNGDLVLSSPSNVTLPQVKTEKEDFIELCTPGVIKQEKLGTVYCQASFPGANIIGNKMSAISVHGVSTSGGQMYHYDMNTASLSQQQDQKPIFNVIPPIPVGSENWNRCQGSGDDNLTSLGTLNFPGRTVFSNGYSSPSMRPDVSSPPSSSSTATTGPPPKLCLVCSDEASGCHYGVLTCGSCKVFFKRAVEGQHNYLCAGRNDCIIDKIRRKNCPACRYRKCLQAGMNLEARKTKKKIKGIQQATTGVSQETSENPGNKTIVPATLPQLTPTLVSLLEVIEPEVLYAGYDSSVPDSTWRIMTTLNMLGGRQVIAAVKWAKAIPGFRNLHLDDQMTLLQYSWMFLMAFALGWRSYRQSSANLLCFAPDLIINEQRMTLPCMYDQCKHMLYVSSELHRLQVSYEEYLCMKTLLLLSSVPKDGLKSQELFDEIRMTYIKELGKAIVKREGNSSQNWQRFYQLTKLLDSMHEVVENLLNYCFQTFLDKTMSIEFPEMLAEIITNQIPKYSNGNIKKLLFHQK

COc1ccc(Nc2cc(C)nc3ccccc23)cc1
inactive: activity change, negative = inhibition [1] 10.5% | activity, negative = inhibition [2] 5.77% | Potency [3] > 20.6 µM

Cc1nn2cnc3sc4c(c3c2nc1=O)CCCC4
inactive: activity change, negative = inhibition [1] 10.1% | activity, negative = inhibition [2] -8.12% | Potency [3] > 20.6 µM

CCOC(=O)COn1c(=O)c(-c2ccco2)[n+]([O-])c2ccccc21
inactive: activity change, negative = inhibition [1] -20.1% | activity, negative = inhibition [2] 12.3% | Potency [3] > 20.6 µM

CCCCC(=O)C1CCN(Cc2ccccc2)CC1
inactive: activity change, negative = inhibition [1] 4.33% | activity, negative = inhibition [2] 3.33% | Potency [3] > 20.6 µM

COCc1[nH]nc2c1C(c1ccc(OC)cc1)C(C#N)=C(N)O2 (stereo not given)
inactive: activity change, negative = inhibition [1] 2.89% | activity, negative = inhibition [2] -11.4% | Potency [3] > 20.6 µM

Clc1ccc(Cl)c(-c2ccc(/C=N/c3ncn[nH]3)o2)c1
inactive: activity change, negative = inhibition [1] -20.5% | activity, negative = inhibition [2] -6.04% | Potency [3] > 20.6 µM

Cc1cccc(OCCN2CSC(=S)N(C)C2)c1
inactive: activity change, negative = inhibition [1] -16.7% | activity, negative = inhibition [2] -7.42% | Potency [3] > 20.6 µM

CCc1nnc(NC(=O)CSc2nc(C)c3c(c2C#N)CCCC3)s1
inactive: activity change, negative = inhibition [1] -12.7% | activity, negative = inhibition [2] -23.4% | Potency [3] > 20.6 µM

CN(CC(O)COc1ccc(OCC(O)CN(C)C2CCCCC2)cc1)C1CCCCC1 (stereo not given)
inactive: activity change, negative = inhibition [1] 11.3% | activity, negative = inhibition [2] 12.2% | Potency [3] > 20.6 µM

CCCc1cc(C(=O)Cc2ccc(F)cc2)c(O)cc1O
inactive: activity change, negative = inhibition [1] -28% | activity, negative = inhibition [2] -25.5% | Potency [3] > 20.6 µM

CCOc1ccccc1N1CCN(c2nc3ccccc3nc2C(C#N)C(=O)OC(C)C)CC1 (stereo not given)
inactive: activity change, negative = inhibition [1] 16.5% | activity, negative = inhibition [2] -13.8% | Potency [3] > 20.6 µM

CC(C)CSc1nc(N2CCOCC2)c2c(c1C#N)CC(C)(C)SC2
inactive: activity change, negative = inhibition [1] -7.32% | activity, negative = inhibition [2] 2.55% | Potency [3] > 20.6 µM

N#Cc1nc(COc2ccc(Br)cc2)oc1N1CCN(Cc2ccccc2)CC1
inactive: activity change, negative = inhibition [1] -15.5% | activity, negative = inhibition [2] 8.74% | Potency [3] > 20.6 µM

COCCCn1cnc2c(c1=O)c1nc3ccccc3nc1n2CCc1ccccc1
inactive: activity change, negative = inhibition [1] -15.7% | activity, negative = inhibition [2] -9.66% | Potency [3] > 20.6 µM

CCC(NC(C)C)C(O)c1ccc(O)c2[nH]c(=O)ccc12 (stereo not given)
inactive: activity change, negative = inhibition [1] -12.1% | activity, negative = inhibition [2] 11.4% | Potency [3] > 20.6 µM

Cc1cccc(NC(=O)c2c(C)cc(=O)oc2C)n1
inactive: activity change, negative = inhibition [1] -0.882% | activity, negative = inhibition [2] 4.29% | Potency [3] > 20.6 µM

CC1(C)Cc2c(c(N3CCOCC3)nc3sc(C#N)c(N)c23)CS1
inactive: activity change, negative = inhibition [1] 11.7% | activity, negative = inhibition [2] -14.4% | Potency [3] > 20.6 µM

O=c1c2c3c(sc2n2cnnc2n1Cc1ccccc1)CN(Cc1ccccc1)CC3
inactive: activity change, negative = inhibition [1] 0.127% | activity, negative = inhibition [2] -0.303% | Potency [3] > 20.6 µM

COc1cc(-c2nn3c(-c4cccnc4)nnc3s2)cc(OC)c1OC
inactive: activity change, negative = inhibition [1] -0.374% | activity, negative = inhibition [2] -7.44% | Potency [3] > 20.6 µM

CC1(C)Cc2c(C#N)c(OCC(=O)c3ccccc3)nc(-c3ccoc3)c2CO1
inactive: activity change, negative = inhibition [1] 20.6% | activity, negative = inhibition [2] 12.9% | Potency [3] > 20.6 µM

Cc1cc(N2C(=O)C(=O)/C(=C(/O)c3ccccc3)C2c2cccc(Br)c2)no1 (stereo not given)
inactive: activity change, negative = inhibition [1] -11.1% | activity, negative = inhibition [2] -23.1% | Potency [3] > 20.6 µM

CN1C2C=C3C(C#N)=C(N)C(C#N)(C#N)[C@@H](c4cccs4)C3C1CC2 (stereo not given in full)
inactive: activity change, negative = inhibition [1] 17.2% | activity, negative = inhibition [2] 13.6% | Potency [3] > 20.6 µM

O=C1OC(Nc2ccc(Br)cc2F)c2ccccc21 (stereo not given)
inactive: activity change, negative = inhibition [1] 0.165% | activity, negative = inhibition [2] 2.24% | Potency [3] > 20.6 µM

COc1cccc(C2=CC(c3ccc(N(C)C)cc3)n3nnnc3N2)c1 (stereo not given)
inactive: activity change, negative = inhibition [1] -12.2% | activity, negative = inhibition [2] 14.4% | Potency [3] > 20.6 µM

CCOC(=O)c1[nH]c2ccc(F)cc2c1N=C(C)N(CC)CC
inactive: activity change, negative = inhibition [1] 4.09% | activity, negative = inhibition [2] 5.12% | Potency [3] > 20.6 µM

O=S(=O)(N[C@@H]1C[C@H]2CC[C@@H]1C2)c1cccs1
inactive: activity change, negative = inhibition [1] -5.92% | activity, negative = inhibition [2] -0.621% | Potency [3] > 20.6 µM

CCn1cc(C(=O)NCCCN(C)C)c(=O)c2cc(F)c(N3CCN(C)CC3)cc21
inactive: activity change, negative = inhibition [1] -0.851% | activity, negative = inhibition [2] 3.71% | Potency [3] > 20.6 µM

Cc1nn(C)cc1/C=N/n1nnnc1N
inactive: activity change, negative = inhibition [1] 0.525% | activity, negative = inhibition [2] -1.52% | Potency [3] > 20.6 µM

CC1(C)Cc2c(c(N3CCCCC3)[nH]c(=S)c2C#N)CS1
inactive: activity change, negative = inhibition [1] 3.57% | activity, negative = inhibition [2] -3.22% | Potency [3] > 20.6 µM

Cn1c(=O)c2c(nc(NCc3ccco3)n2Cc2ccc(Cl)cc2Cl)n(C)c1=O
inactive: activity change, negative = inhibition [1] 4.86% | activity, negative = inhibition [2] -17.6% | Potency [3] > 20.6 µM

COc1ccc(C2/C(=C(\O)c3ccc4c(c3)OCCO4)C(=O)C(=O)N2CCCN(C)C)cc1 (stereo not given)
inactive: activity change, negative = inhibition [1] 8.31% | activity, negative = inhibition [2] 2.89% | Potency [3] > 20.6 µM

O=C(c1ccc(F)cc1)N1CCC(N2CCCCCC2)CC1
inactive: activity change, negative = inhibition [1] -5.56% | activity, negative = inhibition [2] -3.47% | Potency [3] > 20.6 µM

CCCC(=O)Nc1nn(CCC)c2nc3ccccc3cc12
inactive: activity change, negative = inhibition [1] -2.33% | activity, negative = inhibition [2] -4.63% | Potency [3] > 20.6 µM

CCOC(=O)c1nc(N)c(C(=O)OCC)[nH]1
inactive: activity change, negative = inhibition [1] 8.92% | activity, negative = inhibition [2] 6.9% | Potency [3] > 20.6 µM

CCOc1ccc(N2C(=O)CC(N)C2=O)cc1 (stereo not given)
inactive: activity change, negative = inhibition [1] -19.2% | activity, negative = inhibition [2] -5.4% | Potency [3] > 20.6 µM

Cc1nnc(NCc2n[nH]c(=O)c3ccccc23)c2ccccc12
inactive: activity change, negative = inhibition [1] 29.7% | activity, negative = inhibition [2] 25.1% | Potency [3] > 20.6 µM

COC(=O)c1ccc(C2/C(=C(\O)c3cccc(OC)c3)C(=O)C(=O)N2CCCN2CCOCC2)cc1 (stereo not given)
inactive: activity change, negative = inhibition [1] 3.85% | activity, negative = inhibition [2] 15.2% | Potency [3] > 20.6 µM

Nc1nc2n(n1)C(c1cccs1)CC(c1ccc(F)cc1)N2 (stereo not given)
inactive: activity change, negative = inhibition [1] 5.72% | activity, negative = inhibition [2] 1.08% | Potency [3] > 20.6 µM

O=C(NCCCn1ccnc1)C(Cc1ccccc1)N1C(=O)c2ccccc2C1=O (stereo not given)
inactive: activity change, negative = inhibition [1] -14.7% | activity, negative = inhibition [2] 5.97% | Potency [3] > 20.6 µM

Fc1ccc2[nH]c3c(N4CCN(C5CCCCC5)CC4)ncnc3c2c1
inactive: activity change, negative = inhibition [1] 7.44% | activity, negative = inhibition [2] 16.1% | Potency [3] > 20.6 µM

C=C(C)CSc1nnc2n(C)c(=O)c3c4c(sc3n12)CCC4
inactive: activity change, negative = inhibition [1] -2.43% | activity, negative = inhibition [2] 2.61% | Potency [3] > 20.6 µM

O=c1[nH]cnc2c1cnn2Cc1ccccc1
inactive: activity change, negative = inhibition [1] 2.81% | activity, negative = inhibition [2] 6.19% | Potency [3] > 20.6 µM

CCN1CC2=C(OC(N)=C(C#N)C2c2ccccc2)/C(=C\c2ccccc2)C1 (stereo not given)
inactive: activity change, negative = inhibition [1] -16.4% | activity, negative = inhibition [2] -29.2% | Potency [3] > 20.6 µM

CN(C)CCCN1C(=O)C(=O)/C(=C(/O)c2ccccc2)C1c1ccccn1 (stereo not given)
inactive: activity change, negative = inhibition [1] 7% | activity, negative = inhibition [2] 4.69% | Potency [3] > 20.6 µM

N#CCCN(CCC#N)c1nnc(-c2ccccc2)s1
inactive: activity change, negative = inhibition [1] 8.96% | activity, negative = inhibition [2] 1.66% | Potency [3] > 20.6 µM

Cn1c(=O)c2c(nc(SCCN3CCCCC3)n2Cc2ccc(Cl)cc2)n(C)c1=O
inactive: activity change, negative = inhibition [1] 11.2% | activity, negative = inhibition [2] -9.94% | Potency [3] > 20.6 µM

N#CCSc1nc2sc3c(c2c(=O)n1C1CCCCC1)CCCC3
inactive: activity change, negative = inhibition [1] -7.41% | activity, negative = inhibition [2] 6.22% | Potency [3] > 20.6 µM

CCOC(=O)c1cc2c(=O)n3cccc(C)c3nc2n(CCc2ccccc2)c1=N
inactive: activity change, negative = inhibition [1] 9.31% | activity, negative = inhibition [2] 29.4% | Potency [3] > 20.6 µM

CCCCc1cc(=O)oc2c(CN(C)C)c(O)c(Cl)cc12
inactive: activity change, negative = inhibition [1] -6.67% | activity, negative = inhibition [2] 14.1% | Potency [3] > 20.6 µM

CCOc1ccc(C2=Nn3c(nnc3-c3ccccn3)SC2)cc1
inactive: activity change, negative = inhibition [1] -11.7% | activity, negative = inhibition [2] 3.43% | Potency [3] > 20.6 µM

Oc1c(C=Nc2cccnc2)sc2ccccc12
inactive: activity change, negative = inhibition [1] 8.1% | activity, negative = inhibition [2] -3.68% | Potency [3] > 20.6 µM

Clc1ccc(-n2ncc3c(NCc4cccs4)ncnc32)cc1
inactive: activity change, negative = inhibition [1] 13.8% | activity, negative = inhibition [2] -14.7% | Potency [3] > 20.6 µM

C=CCN(CC=C)c1nc2ccccc2nc1C(C#N)C(=O)OC(C)C (stereo not given)
inactive: activity change, negative = inhibition [1] -13.3% | activity, negative = inhibition [2] -28.3% | Potency [3] > 20.6 µM

COc1cc2[nH]c3c(=O)n(CCN(C(C)C)C(C)C)cnc3c2cc1OC
inactive: activity change, negative = inhibition [1] -1.5% | activity, negative = inhibition [2] 6.66% | Potency [3] > 20.6 µM

C=CCOc1ccc(/C(O)=C2\C(=O)C(=O)N(CCN(C)C)C2c2cccs2)cc1 (stereo not given)
inactive: activity change, negative = inhibition [1] -5.42% | activity, negative = inhibition [2] -3.79% | Potency [3] > 20.6 µM

O=S(=O)(c1cccc(-c2csc(-c3ccccc3)n2)c1)N1CCOCC1
inactive: activity change, negative = inhibition [1] -13.8% | activity, negative = inhibition [2] -9.15% | Potency [3] > 20.6 µM

CN1CCN(CC(=O)Nc2nc(-c3ccccc3)cs2)CC1
inactive: activity change, negative = inhibition [1] 9.16% | activity, negative = inhibition [2] -4.84% | Potency [3] > 20.6 µM

N=c1ncn(CC(O)CN2CCOCC2)c2nc(N3CCOCC3)[nH]c12 (stereo not given)
inactive: activity change, negative = inhibition [1] 6.34% | activity, negative = inhibition [2] 13.6% | Potency [3] > 20.6 µM

Cc1ccc(S(=O)(=O)c2cc3c(=O)n4cccc(C)c4nc3n(CC3CCCO3)c2=N)cc1 (stereo not given)
inactive: activity change, negative = inhibition [1] 2.16% | activity, negative = inhibition [2] 2.48% | Potency [3] > 20.6 µM

Cc1ccc(/C(O)=C2/C(=O)C(=O)N(Cc3ccco3)C2c2cccs2)cc1 (stereo not given)
inactive: activity change, negative = inhibition [1] 2.29% | activity, negative = inhibition [2] -12.7% | Potency [3] > 20.6 µM
